HCMV antiviral: inhibitors of human cytomegalovirus. activity change, negative = inhibition, % at 57.5 µM. actives 4.5% (n = 410,000). HFF cells, HCMV-luciferase reporter, 72 h; hits give low values; in the data active means activity change below about -60%; inconclusive means no clear call, values can overlap the other calls; inactive means above about -39%
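Human foreskin fibroblasts infected with luciferase-reporter HCMV at MOI 1 PFU/cell, compounds at two doses. Luciferase measured 72 h post infection; normalized to buffer-only basal and Salinomycin (10uM) controls.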
VACV mCherry inh: vaccinia inhibition (mCherry reporter). AID 720579. actives 0.63% (n = 310,000). Potency, µM (titrated, usually from 36.5 µM), inactives show top-dose activity change, negative = inhibition, actives largely listed as inhibitors. Vaccinia virus mCherry reporter infection, fluorescence; calls by dose curve; tested in A549 cells; further: potency means the concentration at half of the fitted maximal effect; nearly all actives have a fitted effect of over 35% in size
VACV Venus inh: vaccinia inhibition (Venus reporter). Vaccinia virus Venus reporter expression, fluorescence. AID 720580. actives 0.46% (n = 330,000). Potency, µM (titrated, usually from 36.5 µM), for the others: at the highest dose activity change, negative = inhibition, usual class: inhibitors; calls by dose curve; tested in A549 cells; further: potency means the concentration at half of the fitted maximal effect; nearly all actives have a fitted effect of over 30% in size
HCV inh: HCV inhibition; AID 651820; Potency, µM (doses to about 41.8 µM), for inactives: at the highest dose activity change, negative = inhibition, hits mostly inhibitors; actives 3.4% (n = 340,000); Huh7.5.1 HCVcc-Cre infection, luciferase reporter, 44 h; further: potency means the concentration at half of the fitted maximal effect
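Cells seeded at 1,000/well and cultured 4 h, then compounds added followed by HCVcc-Cre virus (~0.5 moi). After 44 h further culture, luciferase substrate was added, plates held 15 min at room temperature, and luminescence read for 15 sec.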
FMDV inh: antivirals against foot and mouth disease virus. FMDV antiviral cell-based qHTS. Potency, µM (series often up to 57.9 µM), for inactives: at the highest dose activity change, negative = inhibition, actives largely listed as inhibitors. actives 1.2% (n = 410,000). AID 1159524; calls by dose curve; tested in HEK293T cells; further: read-out not given here; potency means the concentration at half of the fitted maximal effect; nearly all actives have a fitted effect of over 45% in size
Sm TGR inh: inhibitors of Schistosoma mansoni thioredoxin glutathione reductase | Q962Y6 | purified TGR, DTNB reduction, TNB absorbance 405 nm | Potency, µM (doses to about 114 µM), for the others: top-dose activity change, negative = inhibition, actives largely listed as inhibitors | actives 3% (n = 360,000); further: potency means the concentration at half of the fitted maximal effect; nearly all actives have a fitted effect of over 60% in size
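First, TGR (20 nM dispensed) and NADPH were mixed with compound. Second, a 15 min room-temperature incubation followed. Third, further NADPH and then DTNB were added to start the reaction. Finally, TNB absorbance was monitored kinetically.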
An asterisk follows results filed as active; i = inactive; ? = inconclusive; . = no result shown; [ ] = another dose, or the depositor's remark. Rows were chosen to be rich in hits. Some 9.3% of all compounds tested hit in one or more screens of this group. Unless noted, the call rests on the fitted dose curve; in most records, active means well fitted curve in the direction sought with a large enough effect; inconclusive means small, poorly fitted or top-dose-only effect, or another doubt; inactive means no such curve, though single readings can be large; an effect the other way counts as inactive or inconclusive. On the % scale 0 is the no-effect control and ±100 the full control effect.

SMILES	HCMV antiviral	VACV mCherry inh	VACV Venus inh	HCV inh	FMDV inh	Sm TGR inh
CN1CC[C@@]2(CCCN(C(=O)c3csnn3)C2)C1	.	.	.	.	-14%	.
CCCN(C(=O)COC(=O)CSc1ccc(C(N)=O)cc1[N+](=O)[O-])C1CCS(=O)(=O)C1 (stereo not drawn)	-17	-11%	-8%	9%	-17%	-12%
O=c1[nH]c(=O)n(C2CC(O)C(CO)O2)cc1F (stereo not drawn)	.	?	?	.	8%	.
C/C(CC(=O)N1CCCC1)=N\NC(=O)c1cc2ccccc2cc1O	?	.	.	-12%	0%	?
COc1ccccc1Nc1nc(Cl)nc(Nc2ccccc2OC)n1	51	6%	-3%	13µM*	?	7%
Cc1nn(CC(=O)Nc2ccc(N3CCOCC3)cc2)c(C)c1Br	20	-25%	-21%	.	10%	-21%
CCCN1CCN(C(=O)c2c(Cl)cnn2C)CC1	-7	-16%	-13%	9%	2%	-1%
CC(C)Oc1ccc(CNC(=O)CCCn2c(=O)c3cccn3c3cccnc32)cc1	-68*	-17%	-12%	.	-1%	8%
Cc1cccc(C(=O)N/N=C/c2ccc[nH]2)c1	-28	-11%	-20%	?	22%	3%
Cc1cc(N2CCOCC2)c2c(N)c(C)cc(C)c2n1	-34	i	-15%	-5%	-5%	-5%
Cc1ccc(NC(=O)c2ccc(-n3cccn3)c([N+](=O)[O-])c2)cc1C	121	.	.	?	-11%	11µM*
COC(=O)COc1ccc(S(=O)(=O)NCc2ccco2)cc1	-12	i	-12%	28%	.	35µM*
CCOc1ccccc1NC(=O)CN(c1ccc(C)cc1)S(=O)(=O)c1c(C)noc1C	-9	-23%	?	?	?	9%
CC(NC(=O)c1ccco1)c1nc(-c2ccc(C(C)(C)C)cc2)no1 (stereo not drawn)	-16	-19%	-1%	16µM*	3%	10%
Cc1cc(C)c2nc(Nc3nc(-c4ccccc4)cc(=O)[nH]3)nc(C)c2c1	-9	-2%	-7%	?	-20%	-7%
CCOc1ccccc1-n1nnnc1SCC(=O)NC(=O)NCc1ccco1	41	.	.	?	0%	45µM*
O=C(NCCC1=CCCCC1)c1ccc(Cl)c(S(=O)(=O)N2CCCCC2)c1	-81*	.	.	?	?	-20%
CCOC(=O)CC1C(=O)NCCN1C(=O)c1cc2c(=O)n3cccc(C)c3nc2s1 (stereo not drawn)	72	i	-12%	12%	-21%	35µM*
O=C(NCc1ccco1)c1ccc(C(=O)NCc2ccco2)cc1	-69*	i	-5%	18%	0%	.
COc1ccc(OC)c(C=C2CCc3ccccc3C2=O)c1	-96*	2%	-22%	.	37%	.
O=C(N/C=C/c1ccco1)OCc1ccccc1	-12	-19%	8%	-4%	13%	45µM*
CCOC(=O)c1c(C)[nH]c(C(=O)COC(=O)c2c(CC)noc2C)c1C	-6	-2%	-1%	14µM*	-20%	2%
CN1C(=O)/C(=C\c2ccc(N3CCCCCC3)cc2)C(=O)NC1=S	-1	.	.	-12%	-22%	?
Cc1c(CCNC(=O)C(C)(C)C)sc2nc(-c3ccc(F)cc3)nn12	-91*	-26%	-30%	.	?	7%
CCC1CCCCN1CCCNC(=O)c1cc2c(=O)oc3ccc(C)cc3c2s1 (stereo not drawn)	0	.	.	13µM*	7%	1%
SMILES	HCMV antiviral	VACV mCherry inh	VACV Venus inh	HCV inh	FMDV inh	Sm TGR inh
Cc1ccc(Cl)c(OCC(=O)Nc2cc(S(=O)(=O)N3CCOCC3)ccc2N2CCCC2)c1	-19	-11%	-17%	-29%	-11%	-8%
COc1ccc(C(=O)C(C)[n+]2ccc(C)c3ccccc32)cc1[N+](=O)[O-] (stereo not drawn)	-86*	.	.	-21%	-20%	?
COc1cccc(NC(=O)Cn2c3ccc(F)cc3c3nc4n(c(=O)c32)CCCS4)c1	-61*	-5%	-7%	5%	-7%	-24%
Nc1nnc(-c2cc3c(ccc4ccccc43)oc2=O)s1	.	.	.	.	.	4%
COc1ccc(-c2[nH]c(-c3ccccc3)nc2SCC(=O)Nc2nccs2)cc1	?	i	-22%	14µM*	-30%	-17%
CCOc1ccc(C(=O)CC(C(=O)O)N2CCCCC2)cc1 (stereo not drawn)	.	.	.	?	?	6.3µM*
CCN1CCc2nc(N)sc2C1	?	-1%	-14%	5%	-14%	-8%
COC(=O)c1cn(C(=O)c2cc(OC)cc(OC)c2)c2ccccc12	-16	-18%	-12%	5%	-21%	20%
Nc1ccc(Cc2ccc(N)c(C(=O)O)c2)cc1C(=O)O	20	.	.	-4%	-8%	-3%
COc1ccc(-c2nn[nH]n2)cc1OC	-22	2%	27%	13%	-15%	4%
Cc1ccc(S(=O)(=O)Nc2ccc3c(c2)CC(=O)N([C@H](C)CO)C[C@@H](C)[C@H](CN(C)Cc2ccc(-c4ccccc4)cc2)O3)cc1	.	?	?	?	-21%	.
COC(=O)c1ccc(CSc2ncnc3c2sc2nc(N4CCOCC4)c4c(c23)CCCC4)o1	-24	.	.	-20%	1%	.
O=C(Nc1ccc(NC(=S)NC(=O)c2cccs2)cc1)c1ccccc1	-30	i	-17%	?	-14%	14%
Cc1nc(N2CCN(Cc3ccc(Cl)cc3)CC2)c2oc3ccccc3c2n1	-39	-19%	-18%	8.9µM*	?	1%
COc1ccc(N2C(=O)CC(N(C)CCc3ccc(OC)c(OC)c3)C2=O)cc1 (stereo not drawn)	0	i	-17%	5%	4%	-1%
CN(Cc1cccs1)c1ncnc2sccc12	-78*	.	.	11µM*	?	-10%
Cn1cnnc1Sc1cc(N2CCN(S(=O)(=O)c3ccccc3)CC2)ccc1[N+](=O)[O-]	-34	.	.	?	-2%	4%
CCc1ccc(CNC(=O)CCCn2c(=O)c3cccn3c3cccnc32)cc1	12	.	.	10µM*	-14%	7%
COc1ccc(C(=O)Cn2c(C(C)=O)nc3ccccc32)cc1	-64*	i	-21%	?	5%	.
Cc1ccc(-c2nc(CN3CCN(C(=O)C4CCCO4)CC3)cs2)cc1 (stereo not drawn)	-71*	i	-20%	.	?	-1%
CSc1nc(N)nc(SCC(=O)Nc2ccc(Cl)cc2)c1C#N	-22	?	?	?	?	-4%

Screens as filed in PubChem.
